aSyn rescue: qHTS of alpha-syn Inhibitors; AID 652106, 2013; 0.14% of 370,000 active; Yeast expressing alpha-synuclein, growth rescue, BacTiter-Glo, 24 h; Potency, µM (top dose mostly 46.1 µM), for inactives: at the top dose growth rescue (activation), usual class: activators; note: % of control where 0% means no effect; nearly all actives have a fitted effect of over 65% in size
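Readout is rescue of growth in alpha-synuclein-expressing yeast, so inhibitors of toxicity appear as activators. Growth after 24 hr at 30 deg C in galactose medium is quantified by luminescence.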
TDP43 rescue: qHTS of TDP-43 Inhibitors | AID 652104, 2013 | TDP-43 expressing yeast growth rescue, BacTiter-Glo, 24 h | 1.8% of 410,000 active | Potency, µM (titrated, usually from 46.1 µM), for inactives: top-dose growth rescue (activation), actives largely listed as activators; note: % of control where 0% means no effect; nearly all actives have a fitted effect of over 50% in size
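Cell-based yeast growth screen: TDP-43 expression induced in galactose, inoculum OD600=0.02 after raffinose pregrowth to mid-log. Read-out BacTiter-Glo luminescence at 24 hr, 30 deg C; inhibition of toxicity seen as signal increase.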
FUS suppressor: qHTS for Suppressors of FUS Proteinopathy: Primary screen using FUS-linked yeast assay. S. cerevisiae FUS-expressing, growth rescue, OD600, 24 h. Potency, µM (titrated, usually from 76.6 µM), usual class: activators. 0.24% of 390,000 active. AID 1347120, 2019;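 note: plate controls were DMSO vehicle for no effect and reference control for full effect; nearly all actives have a fitted effect of over 55% in size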
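Absorbance at 600 nm, taken 24hr after compound addition, measured rescue of FUS-yeast growth at 30C. Induction used 2% galactose with seeding at OD 0.005. Controls: CP55940 from 92uM final, DMSO only.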
Abeta rescue: qHTS for compounds that reverse cellular toxicity of Amyloid beta (A-beta) peptide in yeast: Primary Screen. yeast expressing A-beta42, growth rescue, OD600, 48 h; response scale: 0% DMSO, 100% iron-clioquinol control. Potency, µM (top dose mostly 46.1 µM), most hits filed as activators. 0.063% of 410,000 active; note: nearly all actives have a fitted effect of over 55% in size
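Growth rescue measured by 600 nm absorbance after 48 h yeast culture at 30 C with compound. Values normalized between DMSO and an equimolar ferric chloride plus clioquinol control.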
An asterisk follows results filed as active; i = inactive; ? = inconclusive; . = not tested or not shown; [ ] = another dose, or the depositor's remark. Only some compounds are listed: those with a hit (about 2.1% of all), similar ones and a draw of the others. Calls come from the whole dose curve; as a rule, active = well fitted curve in the direction sought with a large enough effect; inconclusive = small, poorly fitted or top-dose-only effect, or another doubt; inactive = no such curve, though single readings can be large; an effect the other way counts as inactive or inconclusive. Potency is the fitted concentration of half-maximal effect.

SMILES | aSyn rescue | TDP43 rescue | FUS suppressor | Abeta rescue
COc1ccc2nc3oc(C(=O)N4CC(C)CC(C)C4)cc3cc2c1 (stereo not given) | 7.8% | 12.6µM* | i | i
O=S(=O)(NCCc1csc(-c2cccnc2)n1)c1ccc(Cl)s1 | -2.2% | 14.1µM* | i | 11.2µM*
COc1cccc(Nc2nc3ccc(C(=O)c4ccccc4)cc3n3c(C)nnc23)c1 | . | 21.2% | i | i
Cn1ncc2c(NCc3ccccc3)nc(NCCCO)nc21 | -7.8% | 10.4% | i | i
CC(C)CNc1ncnc2oc(-c3ccco3)c(-c3ccco3)c12 | 8.3% | . | . | .
CCc1ccc(OCC(=O)Nc2ccncc2)c(Br)c1 | 1.1% | 1.6% | i | i
Cc1cccc(Nc2ncc(NC(=O)c3cccc(F)c3)c(Nc3cccc(C)c3)n2)c1 | . | 21.1% | i | i
O=C(Cn1c(=O)n(Cc2ccc3c(c2)OCO3)c(=O)c2ccc(C(=O)NC3CCCCC3)cc21)Nc1ccccc1F | . | 8.0% | i | i
COc1ccc(C(=O)Nc2cccc(-c3nc4cccnc4s3)c2C)c(OC)c1 | . | 0.0% | i | i
CCOC(=O)C1CCCN(C(=S)Nc2ccc(Nc3ccccc3)cc2)C1 (stereo not given) | ? | 22.4µM* | ? | ?
COc1ccc(/C(N)=N/OC(=O)c2cccs2)cc1 | -59.6% | 15.8µM* | i | i
COc1ccc(CCn2c(N)c(C(=O)NCc3ccco3)c3nc4ccccc4nc32)cc1 | 21.2% | 17.9% | . | i
CCC(=O)N1CCN(c2ccc(Cl)cc2NC(=O)c2ccc3c(c2)OCCO3)CC1 | 0.7% | 25.1µM* | ? | i
CC1CN(C(=O)c2ccccc2OCc2ccc(Cl)cc2Cl)CC(C)O1 (stereo not given) | 8.8% | 28.2µM* | i | i
Cc1cc2nc(-c3ccco3)c(Cc3cccc(Cl)c3)n2c(C)c1Br | 1.5% | 12.6µM* | i | i
O=C1CC(c2ccco2)Sc2ccccc2N1 (stereo not given) | -0.1% | 15.0% | i | i
Cc1ccc(N2C(=O)[C@@H]3[C@H](C2=O)[C@H]2C=C(C(=O)c4ccccc4)C=CN2[C@@H]3C(=O)c2ccc(Cl)cc2)cc1 | -0.3% | -18.6% | 28.2µM* | i
O=S(=O)(NCCc1csc(-c2ccc(F)cc2)n1)c1ccc(F)cc1F | . | 2.82µM* | i | ?
COc1ccc(Oc2nc3c(c(=O)n(Cc4ccccc4Cl)c(=O)n3C)n2C)cc1 | . | 0.0% | i | i
CC(=O)c1ccc(N2CCN(c3ncnc4onc(C)c34)CC2)cc1 | -1.8% | 22.9% | i | i
Cc1ccc(C)c(S(=O)(=O)N2CCCN(C)CC2)c1 | -1.0% | -24.3% | i | i
COc1ccc(/C=C2\NC(=S)N(CC3CCCO3)C2=O)c(OC)c1C (stereo not given) | -1.0% | 12.6µM* | i | i
CCSC1=N/C(=C\c2ccccc2)C(=O)N1c1ccc(OC)cc1 | -3.0% | -1.9% | i | i
Cc1cc2nc3c(nc2cc1C)C1(C(=O)O)CCC3(C)C1(C)C (stereo not given) | 11.1% | 20µM* | i | i
COc1cccc(C(=O)N2c3ccccc3Sc3ccccc32)c1 | 24.3% | 22.4µM* | i | i
SMILES | aSyn rescue | TDP43 rescue | FUS suppressor | Abeta rescue
COc1cc(NC(=O)Cc2cccs2)cc(OC)c1 | -3.4% | 14.6% | i | ?
Cc1ccc(CNC(=O)c2cc(=O)c3cc(C)c(C)cc3o2)cc1 | . | 0.0% | i | i
O=C(Nc1ccc2c(c1)C(=O)N(c1ccccc1)C2=O)C1CCCO1 (stereo not given) | -8.4% | 12.6µM* | i | i
Cc1nnsc1C(=O)Oc1ccc(Cl)cc1 | . | 7.8% | i | i
COc1cc(Nc2nc(SCc3ccccc3Cl)nc3ccccc23)cc(OC)c1 | . | 20µM* | ? | i
O=C(C1CCCN1S(=O)(=O)c1ccc(Cl)s1)N1CCN(c2ccccc2)CC1 (stereo not given) | . | . | i | .
Cc1ccc(NC(=O)c2cnc(SCC(=O)N3CCCc4ccccc43)n(C)c2=O)cc1 | . | 0.0% | i | i
CCN(Cc1ccccc1)S(=O)(=O)c1ccc(F)c(C(=O)Nc2ccc(C(C)C)cc2)c1 | . | 13.9% | i | i
C[C@@H]1CCCCO[C@H](CN(C)Cc2ccc(Cl)c(Cl)c2)[C@H](C)CN([C@@H](C)CO)C(=O)c2cc(NC(=O)Nc3ccc(F)cc3)ccc2O1 | -6.2% | 0.0% | 35.5µM* | i
CC[C@H]1C(c2ccc(F)cc2)=NN(c2ccccc2)[C@@H]1CO | 7.3% | 11.2µM* | i | ?
CCN1CCSc2ccc(C(=O)NCc3ccccc3C)cc21 | 0.8% | 35.5µM* | i | i
CCc1ccc(OCC(=O)NNC(=O)c2cnccn2)c(Br)c1 | ? | 25.1µM* | i | 25.1µM*
COc1ccccc1N1CCN(C(=O)c2cnn(-c3ccc(F)cc3F)c2C2CCNCC2)CC1 | -7.0% | -9.9% | i | i
Cc1cccc(NC(=O)CSCC(=O)N(C)CCOc2ccc(Cl)cc2)c1 | -2.0% | 12.6µM* | i | i
COc1ccc(C(=O)NC(=S)NNC(=O)c2ccc(C)cc2)cc1 | 23.7% | 0.0% | i | ?
Clc1nc(Cl)nc(NCCC2=CCCCC2)n1 | 2.9% | 10µM* | i | i
O=C(NNc1nc2c(F)cccc2s1)c1ccc(F)cc1 | -0.2% | 10µM* | i | i
C[C@@H]1C(c2ccccc2)=NN(c2ccc(Br)cc2)[C@H]1C(=O)N1CCOC1=O | 20µM* | ? | i | i
CCCCCn1c(=O)c2ccccc2n2c(CCl)nnc12 | 4.7% | 15.8µM* | i | i
O=S1(=O)C=CCN1Cc1cn(Cc2ccc(Cl)cc2)nn1 | . | . | i | .
Fc1c(F)c(F)c(N/N=C/c2c[nH]c3ccccc23)c(F)c1F | -36.6% | ? | i | i
Cc1ccc(C(=O)Nc2ccc3c(c2)N(C)C(=O)c2ccccc2S3)cc1F | . | 27.1% | ? | i
Nc1cc(-c2ccc(Br)cc2)nn1Cc1ccccc1 | -1.4% | 20µM* | i | ?
CCC[C@@H](/C=C/C(=O)OC(C)(C)C)Sc1ccc(OC)cc1 | . | . | i | .
O=C1OCCN1C(=O)[C@H]1[C@H](c2ccc(Cl)cc2)C(c2ccc(F)cc2)=NN1c1ccc(Br)cc1 | 10µM* | -22.7% | ? | i
COc1ccc2[nH]c3c(c2c1)CCN1C(=O)C(CC(=O)NCC24CC5CC(CC(C5)C2)C4)C[C@H](C(=O)N2CCOCC2)[C@@]31C (stereo not given in full) | -0.4% | 17.7% | i | i
CCOCCCNC(=S)N1CCN(c2nc(-c3ccc(F)cc3)cs2)CC1 | 4.4% | 25.1µM* | i | ?
CCOc1ccc(-c2[nH]ncc2-c2ccc(OC)c(OC)c2)c(O)c1 | -4.1% | -6.4% | ? | i
Cc1ccccc1N=C1SC(CC(=O)Nc2ccc3ccccc3c2)C(=O)N1Cc1ccccn1 (stereo not given) | ? | 28.2µM* | i | i

Screens: PubChem, National Center for Advancing Translational Sciences (NCATS)
